Results taken from PubChem BioAssay (Tox21).
Values joined by “and” are separate entries in the source; they are usually repeats but may differ in a detail not shown here. Equal entries are not always repeated. Values without a mark were called inactive. Results filed as inconclusive are left out. A call without a number means that no potency is given here. Active and inactive are the calls of the source. Unless noted, the call rests on the fitted dose curve; in most records, active means well fitted curve in the direction sought with a large enough effect in the repeat runs; inconclusive means weak or mixed curves; inactive means no such curve, though single readings can be large; an effect the other way counts as inactive or inconclusive.

Legend:
[1] = qHTS assay to test for compound auto fluorescence at 535 nm (green) in HEK293 cells (AID 720680)
[2] = qHTS assay to test for compound auto fluorescence at 460 nm (blue) in HEK293 cell free culture (AID 720681)
Method in brief: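 Blue fluorescence (Ex 405/Em 460 nm, triamterene-equivalent) was read immediately after pin transfer of compound or DMSO into medium (DMEM, 10% FBS) without cells.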

[3] = qHTS assay to test for compound auto fluorescence at 535 nm (green) in HEK293 cell free culture (AID 720682)
Method in brief: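 Green-channel intensity (Ex/Em 485/535 nm) was recorded from compound-treated wells containing only DMEM with 10% FBS. Fluorescein provided the equivalency standard.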

[4] = qHTS assay to test for compound auto fluorescence at 590 nm (red) in HEK293 cell free culture (AID 720683)
Method in brief: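 Red-channel autofluorescence of compounds in culture medium (DMEM, 10% FBS), no cells, measured at 540/590 nm. Rose Bengal sodium is the reference fluorophore for equivalence.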

[5] = qHTS assay to test for compound auto fluorescence at 590 nm (red) in HepG2 cell free culture (AID 720684)
Method in brief: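 Plate contents were MEM with 10% FBS plus test compound or DMSO, no cells. Fluorescence was recorded with 540 nm excitation and 590 nm emission.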

[6] = qHTS assay to test for compound auto fluorescence at 460 nm (blue) in HepG2 cell free culture (AID 720685)
Method in brief: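 Compound (23 nL) or DMSO pinned into cell-free MEM with 10% FBS; blue fluorescence read at 405/460 nm excitation/emission, expressed as auto-fluorescence equivalency to triamterene.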

[7] = qHTS assay to test for compound auto fluorescence at 535 nm (green) in HepG2 cell free culture (AID 720686)
[8] = qHTS assay to test for compound auto fluorescence at 460 nm (blue) in HepG2 cells (AID 720687)
Method in brief: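 Blue-channel autofluorescence (Ex/Em 405/460 nm, triamterene-equivalent) was measured after 1 hr compound exposure at 37 C, 5% CO2. Cells were HepG2, plated overnight at 37 C in MEM plus 10% FBS.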

[9] = molecular target: Glucocorticoid receptor (Homo sapiens) (UniProt P04150); assay: qHTS assay to identify small molecule agonists of the glucocorticoid receptor (GR) signaling pathway (AID 720691; active means well fitted activation curve with a large enough effect in the signal ratio in the repeat runs, not every such curve was filed as active; the % refers to the signal ratio)
Method in brief: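 GR-bla HeLa cells carrying a GRE-driven beta-lactamase reporter, exposed to compounds for 18 h at 37 C. Reporter activation read as fluorescence after 2 h with LiveBLAzer B/G FRET substrate at room temperature.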

[10] = qHTS assay to identify small molecule antagonists of the glucocorticoid receptor (GR) signaling pathway - cell viability counter screen (AID 720693); further: nearly all actives have a fitted effect of over 55% in size
[11] = qHTS assay for identifying genotoxic compounds that show differential cytotoxicity against isogenic chicken DT40 cell lines with known DNA damage response pathways - wild type cell line (AID 743012); further: nearly all actives have a fitted effect of over 60% in size; further: potency means the concentration at half of the fitted maximal effect
Method in brief: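 Wild-type DT40 cells (300/well) exposed to compounds for 40 hours at 37 C/5% CO2. Viability read by CellTiter-Glo luminescence after 30 min at room temperature.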

[12] = qHTS assay for identifying genotoxic compounds that show differential cytotoxicity against isogenic chicken DT40 cell lines with known DNA damage response pathways - Rev3 mutant cell line (AID 743014); further: nearly all actives have a fitted effect of over 55% in size; further: potency means the concentration at half of the fitted maximal effect
[13] = qHTS assay for identifying genotoxic compounds that show differential cytotoxicity against isogenic chicken DT40 cell lines with known DNA damage response pathways - Rad54/Ku70 mutant cell line (AID 743015); further: nearly all actives have a fitted effect of over 60% in size; further: potency means the concentration at half of the fitted maximal effect
[14] = qHTS assay to identify small molecule antagonists of the androgen receptor (AR) signaling pathway - cell viability counter screen (AID 743033; further: nearly all actives have a fitted effect of over 45% in size; further: potency means the concentration at half of the fitted maximal effect)
[15] = molecular target: Androgen receptor (Homo sapiens) (UniProt P10275); assay: qHTS assay to identify small molecule antagonists of the androgen receptor (AR) signaling pathway (AID 743035; active means well fitted inhibition curve with a large enough effect in the signal ratio in the repeat runs, not every such curve was filed as active; the % refers to the signal ratio; further: potency means the concentration at half of the fitted maximal effect)
Method in brief: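 HEK293 cells stably carrying UAS-beta-lactamase reporter, 2,000/well, given compounds plus R1881 agonist and incubated 16 h at 37C. LiveBLAzer B/G FRET substrate then added for 2 h at room temperature before fluorescence reading.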

[16] = qHTS assay to identify small molecule antagonists of the androgen receptor (AR) signaling pathway using the MDA cell line - cell viability counter screen (AID 743041; further: nearly all actives have a fitted effect of over 45% in size; further: potency means the concentration at half of the fitted maximal effect)
Method in brief: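 R1881-driven MDA-kb2 AR-luc cells, 3,000/well, were dosed with library compounds for 16 h; cell health came from CellTiter-Fluor fluorescence in the reporter wells.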

[17] = qHTS assay to identify small molecule antagonists of the thyroid receptor (TR) signaling pathway - cell viability counter screen (AID 743064); further: nearly all actives have a fitted effect of over 50% in size; further: potency means the concentration at half of the fitted maximal effect
Method in brief: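 In rat pituitary GH3.TRE-Luc reporter cells co-exposed to compound and 1 nM T3 for 23.5 h, cytotoxicity was assessed with CellTiter-Fluor in the same wells, read by fluorescence.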

[18] = molecular target: Androgen receptor (Homo sapiens) (UniProt P10275); assay: qHTS assay to identify small molecule agonists of the androgen receptor (AR) signaling pathway using the MDA cell line (AID 743040; further: nearly all actives have a fitted effect of over 20% in size)
Method in brief: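 After a 5 h incubation at 37C and 0% CO2, MDA-kb2 reporter cells were dosed with compounds in DMSO and kept 16 h under the same conditions. Luciferase activity was then read as luminescence with ONE-Glo.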

[19] = molecular target: Androgen receptor (Homo sapiens) (UniProt P10275); assay: qHTS assay to identify small molecule antagonists of the androgen receptor (AR) signaling pathway using the MDA cell line (AID 743042; further: nearly all actives have a fitted effect of over 55% in size)
Method in brief: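 Antagonist mode: compounds plus R1881 agonist added to MDA-kb2 AR-luc cells, incubated 16 h at 37C. Luciferase reporter luminescence quantified, with multiplexed CellTiter-Fluor readout for cell viability.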

Chain of Glucocorticoid receptor (Homo sapiens) (P04150 whole entry, looked up): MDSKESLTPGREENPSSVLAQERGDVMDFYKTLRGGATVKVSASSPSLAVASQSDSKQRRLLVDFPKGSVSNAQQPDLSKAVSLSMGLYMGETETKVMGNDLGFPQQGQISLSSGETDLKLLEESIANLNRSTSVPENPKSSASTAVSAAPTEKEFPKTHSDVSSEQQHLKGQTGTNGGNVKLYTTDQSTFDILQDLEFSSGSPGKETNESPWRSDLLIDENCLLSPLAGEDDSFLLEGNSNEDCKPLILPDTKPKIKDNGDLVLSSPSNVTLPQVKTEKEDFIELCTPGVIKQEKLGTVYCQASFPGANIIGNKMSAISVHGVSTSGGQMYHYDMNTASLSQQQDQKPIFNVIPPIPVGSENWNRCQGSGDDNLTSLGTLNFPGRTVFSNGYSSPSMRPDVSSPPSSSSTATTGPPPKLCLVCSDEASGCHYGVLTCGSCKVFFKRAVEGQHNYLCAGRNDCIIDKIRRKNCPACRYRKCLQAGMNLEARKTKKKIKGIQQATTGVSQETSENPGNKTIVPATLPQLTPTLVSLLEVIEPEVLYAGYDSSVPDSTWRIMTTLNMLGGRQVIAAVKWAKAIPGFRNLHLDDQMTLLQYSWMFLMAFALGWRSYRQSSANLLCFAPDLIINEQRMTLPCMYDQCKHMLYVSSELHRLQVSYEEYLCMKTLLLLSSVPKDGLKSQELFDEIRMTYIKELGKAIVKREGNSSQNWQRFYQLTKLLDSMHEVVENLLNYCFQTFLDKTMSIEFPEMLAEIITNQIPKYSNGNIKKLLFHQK
Chain of Androgen receptor (Homo sapiens) (P10275 whole entry, looked up): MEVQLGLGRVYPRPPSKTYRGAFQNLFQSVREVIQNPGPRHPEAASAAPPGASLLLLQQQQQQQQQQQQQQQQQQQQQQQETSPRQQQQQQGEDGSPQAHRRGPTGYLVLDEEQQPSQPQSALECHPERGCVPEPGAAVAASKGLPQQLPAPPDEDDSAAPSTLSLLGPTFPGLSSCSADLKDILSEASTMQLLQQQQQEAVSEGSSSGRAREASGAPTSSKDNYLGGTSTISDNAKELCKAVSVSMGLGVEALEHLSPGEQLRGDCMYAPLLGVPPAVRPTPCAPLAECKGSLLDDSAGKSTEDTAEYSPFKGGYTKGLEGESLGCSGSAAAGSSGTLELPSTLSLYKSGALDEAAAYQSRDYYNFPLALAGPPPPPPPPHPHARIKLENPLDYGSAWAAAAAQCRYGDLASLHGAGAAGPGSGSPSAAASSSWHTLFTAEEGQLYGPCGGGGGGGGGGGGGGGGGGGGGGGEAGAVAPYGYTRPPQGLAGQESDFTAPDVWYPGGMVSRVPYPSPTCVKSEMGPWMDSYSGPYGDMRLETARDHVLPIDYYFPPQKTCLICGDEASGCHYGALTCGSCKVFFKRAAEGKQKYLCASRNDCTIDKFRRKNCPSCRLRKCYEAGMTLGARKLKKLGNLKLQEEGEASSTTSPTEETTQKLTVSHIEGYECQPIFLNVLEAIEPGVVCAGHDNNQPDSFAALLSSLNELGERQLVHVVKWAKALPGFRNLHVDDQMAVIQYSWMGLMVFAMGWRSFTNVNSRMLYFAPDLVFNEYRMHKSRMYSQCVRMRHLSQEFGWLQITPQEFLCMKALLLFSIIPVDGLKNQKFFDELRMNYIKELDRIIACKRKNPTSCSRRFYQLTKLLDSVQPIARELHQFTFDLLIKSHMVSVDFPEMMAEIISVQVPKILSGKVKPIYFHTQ

Row | Compound | outcome [1] | Potency [2] | outcome [3] | outcome [4] | outcome [5] | Potency [6] | outcome [7] | Potency [8] | Potency [9] | Potency [10] | Potency [11] | Potency [12] | Potency [13] | Potency [14] | Potency [15] | Potency [16] | Potency [17] | Potency [18] | Potency [19]
1 | CC(C)(C)CC(C)(C)c1ccc(OCCO)cc1 | inactive | inactive | inactive | inactive | inactive | inactive | inactive | inactive | inactive | inactive | 3.76 µM (active) and 13.6 µM (active) | 6.68 µM (active) and 7.65 µM (active) | 5.96 µM (active) and 9.63 µM (active) | 21.8 µM (active) | 15.1 µM (active) and 12.2 µM (active) | 27.8 µM (active) and 48.3 µM (active) | 11.9 µM (active) and 60.8 µM (active) |  | 
2 | CCCCCCCC/C=C\CCCCCCCC(=O)OC | inactive | inactive | inactive | inactive | inactive | inactive | inactive | inactive | inactive | inactive | inactive | inactive |  | inactive |  | inactive |  |  | 
3 | Cc1cc(C(=C2C=CC(=Nc3ccc(S(=O)(=O)O)cc3S(=O)(=O)O)C=C2)c2ccc(Nc3ccc(S(=O)(=O)O)cc3)cc2)ccc1N | inactive | inactive | inactive | inactive | inactive | inactive | inactive | inactive | inactive | inactive | inactive | inactive |  | inactive |  | inactive | inactive |  | 
4 | CCCOc1ccc(S(=O)(=O)N2CCN(CC)CC2)cc1-c1nc2c(CC)n(Cc3ccccn3)nc2c(=O)[nH]1 | inactive | inactive | inactive | inactive | inactive | inactive | inactive | inactive | inactive | inactive |  |  |  | inactive |  | inactive | inactive |  | 
5 | Brc1cc(-c2ccc(Br)c(Br)c2Br)cc(Br)c1Br | inactive | inactive | inactive | inactive | inactive | inactive | inactive | inactive | inactive | inactive | inactive | inactive |  | inactive |  | inactive | inactive |  | 
6 | NC(=O)N(O)[C@@H]1C=C[C@H](Oc2cccc(Oc3ccc(F)cc3)c2)C1 | inactive | inactive | inactive | inactive | inactive | inactive | inactive | inactive | inactive | inactive | 54.5 µM (active) | 61.1 µM (active) | 54.5 µM (active) |  |  | inactive | inactive |  | 
7 | C=CCOC(=O)/C=C\C(=O)OCC=C | inactive | inactive | inactive | inactive | inactive | inactive | inactive | inactive | inactive | inactive | inactive | inactive | inactive |  | inactive |  | inactive |  | 
8 | CCCCC(CC)CNCC(CC)CCCC (centres undefined) | inactive | inactive | inactive | inactive | inactive | inactive | inactive | inactive | inactive | inactive | inactive | inactive | inactive | inactive |  | inactive | inactive |  | 
9 | Cc1oc(C)c(C(=O)Nc2ccccc2)c1C | inactive | inactive | inactive | inactive | inactive | inactive | inactive | inactive | inactive | inactive | 13.7 µM (active) | 10.9 µM (active) | 13.7 µM (active) |  |  |  | inactive |  | 
10 | CC[C@@H]([C@H](C)O)n1ncn(-c2ccc(N3CCN(c4ccc(OC[C@@H]5CO[C@@](Cn6cncn6)(c6ccc(F)cc6F)C5)cc4)CC3)cc2)c1=O | inactive | inactive | inactive | inactive | inactive | inactive | inactive | inactive | inactive |  | 1.19 µM (active) | 1.88 µM (active) | 1.68 µM (active) | inactive |  | inactive |  |  | 
11 | N#C/C(=C1/SC[C@@H](c2ccc(Cl)cc2Cl)S1)n1ccnc1 | inactive | inactive | inactive | inactive | inactive | inactive | inactive | inactive | inactive | inactive | 21.1 µM (active) and 13.3 µM (active) and 26.6 µM (active) | 26.6 µM (active) and 29.8 µM (active) |  | inactive |  | inactive |  |  | 
12 | C[Si]1(C)O[Si](C)(C)O[Si](C)(C)O1 | inactive | inactive | inactive | inactive | inactive | inactive | inactive | inactive |  | inactive | inactive | inactive | inactive | inactive | inactive | inactive | inactive | inactive | 
13 | Nc1ccc(Cl)cc1[N+](=O)[O-] | inactive | inactive | inactive | inactive | inactive | inactive | inactive | inactive |  | inactive | inactive | inactive |  | inactive |  | inactive |  | inactive | inactive
14 | COC(=O)Nc1nc2ccc(C(=O)c3cccs3)cc2[nH]1 | inactive | inactive | inactive | inactive | inactive | inactive | inactive | inactive |  |  | 0.15 µM (active) | 0.211 µM (active) |  |  |  | inactive | 266 nM (active) |  | 
15 | COc1cc2c(cc1OC)-c1cc(=Nc3c(C)cc(C)cc3C)n(C)c(=O)n1CC2 | inactive | inactive | inactive | inactive | inactive | inactive | inactive | inactive |  |  | 2.66 µM (active) | 4.22 µM (active) | 6.68 µM (active) |  | 19 µM (active) |  | 21100 nM (active) |  | 
